Screening data deposited in PubChem BioAssay by National Center for Advancing Translational Sciences (NCATS).
TGFb SMAD3 inh = TGF-b pathway inhibition. 410,000 compounds, 1.2% hits. Potency, µM (series often up to 46.1 µM), inactives show top-dose activity, negative = inhibition, actives largely listed as inhibitors. HepG2 CAGA-GFP TGF-b/SMAD3 reporter, GFP fluorescence, 18 h; TGF-beta stimulated, 500 pg/mL final; note: potency is the fitted concentration of half-maximal effect; % is set by controls: 0 for no effect and ±100 for the full control effect; nearly all actives have a fitted effect of over 65% in size
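First, reporter cells (HEPG2 CAGA-GFP) rested 2 h at 37 degrees C. Next, compounds were pinned in and TGF-beta added to 500 pg/mL final. After 18 h, GFP was imaged per cell and summed per well.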
ATXN2 expr inh = reduces ATXN2 reporter expression in HEK-293 cells; Potency, µM (series often up to 57 µM), for the others: at the highest dose activity change, negative = inhibition, most hits filed as inhibitors; HEK-293 ATXN2-luciferase reporter, luminescence, 24 h; 360,000 compounds, 0.72% hits; note: potency is the fitted concentration of half-maximal effect; % is set by controls: 0 for no effect and ±100 for the full control effect; nearly all actives have a fitted effect of over 55% in size
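ATXN2-luciferase reporter cells (luciferase flanked by upstream and downstream ATXN2 gene portions) were treated 24 h at 37 °C with compounds at up to 57 uM. SteadyGlo luminescence gave expression; GF-AFC fluorescence gave viability.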
HepG2 viability = counter-screen for TGF-b inhibitors: cytotoxicity in HepG2 cells | HepG2 CAGA-GFP viability, ATP luminescence, 18 h | Potency, µM (series often up to 46.1 µM), without a hit: top-dose activity change, negative = cytotoxicity, actives largely listed as cytotoxic | 410,000 compounds, 0.76% hits; note: potency is the fitted concentration of half-maximal effect
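CellTiter-Glo luminescence gave cytotoxicity after 18 hours at 37 degrees C. The cells were HepG2 CAGA-GFP in 1% FBS DMEM, stimulated with 500 pg/mL TGF-beta after compound addition. %Activity was normalised to no-cell wells (complete cell-killing) and DMSO (no toxicity), and curves were fitted and classified.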
D3 antag = blocks the human D3 dopamine receptor | P35462 | 360,000 compounds, 2.5% hits | AID 652054 | D3R cells, DiscoveRx beta-arrestin luminescence, antagonist mode; hits give low values | max response, negative = inhibition, %; in the data active = max response below about -50%; inconclusive = no clear call, values can overlap the other calls; note: % is set by controls: 0 for no effect and ±100 for the full control effect
Target sequence (P35462 whole entry, looked up): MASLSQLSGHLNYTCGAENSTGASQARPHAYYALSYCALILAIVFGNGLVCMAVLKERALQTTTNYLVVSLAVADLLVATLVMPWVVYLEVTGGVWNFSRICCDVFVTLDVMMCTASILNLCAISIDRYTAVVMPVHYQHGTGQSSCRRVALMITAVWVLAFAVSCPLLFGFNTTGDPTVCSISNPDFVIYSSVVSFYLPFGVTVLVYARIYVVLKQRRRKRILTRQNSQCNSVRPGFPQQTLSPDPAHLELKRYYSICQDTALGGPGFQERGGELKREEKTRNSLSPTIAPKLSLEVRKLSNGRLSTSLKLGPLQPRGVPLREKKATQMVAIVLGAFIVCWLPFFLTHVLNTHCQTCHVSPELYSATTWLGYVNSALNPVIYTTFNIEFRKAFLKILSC
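Cells plated overnight at 1500 cells/well, then exposed to library compounds with dopamine controls for 90 minutes at 37 degrees C. DiscoveRx reagent added for 30–60 minutes at room temperature; luminescence read, quantitative HTS format.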
DRD3 agonist = D3 dopamine receptor (human) agonism | P35462 | D3R DiscoveRx beta-arrestin cells, luminescence, 90 min | max activation, % | 410,000 compounds, 0.58% hits | AID 652048; in the data active = max activation above about 30%; note: 0% is about no effect
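Agonist mode: compounds and dopamine controls were applied to plated cells for 90 min at 37 degrees C after an overnight attachment at 1500 cells/well. Luminescent read-out followed 30 - 60 minutes at room temperature with DiscoveRx detection reagent.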
S2 tox = reduces viability in counter-screen for ATXN expression inhibitors. S2 cells (HEK-293 line with an ATXN2-luciferase reporter) viability, CellTiter-Fluor protease fluorescence, 24 h. Potency, µM (highest dose often 56.7 µM), most hits filed as cytotoxic. 400,000 compounds, 0.49% hits. AID 651635; note: potency is the fitted concentration of half-maximal effect; nearly all actives have a fitted effect of over 40% in size
* marks the source's active call; other numbers are inactive results; i = inactive; ? = inconclusive; / = no result shown; [ ] = remark or other dose. In the library only some 4.8% were active in any assay of this set; here they are far more common. Unless noted, calls come from the whole dose curve; as a rule, active = well fitted curve in the direction sought with a large enough effect; inconclusive = small, poorly fitted or top-dose-only effect, or another doubt; inactive = no such curve, though single readings can be large; an effect the other way counts as inactive or inconclusive.

SMILES	TGFb SMAD3 inh	ATXN2 expr inh	HepG2 viability	D3 antag	DRD3 agonist	S2 tox
CCOC(=O)C1CCCCN1Cc1cccc(OC)c1OC (stereo not given)	-17%	-1%	4%	-108*	-9	i
Cc1ccc(C(=O)Nc2ccc(CN3CCN(C)CC3)c(C(F)(F)F)c2)cc1C#Cc1cnc2cccnn12	/	19µM*	/	/	/	/
COc1ccc(NC(=O)c2cc([N+](=O)[O-])ccc2NC(=O)CNCc2ccccn2)c(OC)c1	5%	-15%	-1%	-13	11	i
O=C1N[C@H](Cc2ccccc2)COC(=O)[C@@H](Cc2ccc(F)cc2)C/C=C\C[C@H]1CC(=O)N(CCO)Cc1ccccc1	?	?	3%	20	-14	?
CCc1ccc(NC(=O)N(Cc2ccc(C)cc2)Cc2cccn2-c2nnc(N3CCCC3=O)s2)cc1	2%	8%	-28%	/	-4	i
O=C(Nc1ccccc1)C1Cc2c(-c3ccc(Cl)cc3)ccnc2O1 (stereo not given)	-14%	-20%	0%	3	2	i
CCN1CCCC1CNC(=O)c1cc2c(OC)cccc2[nH]1 (stereo not given)	-1%	5%	-19%	-17	-5	i
CCOc1ccc(CCNC(=O)c2nnc(Cc3ccc(Cl)cc3Cl)o2)cc1OCC	-23%	-4%	-2%	/	5	i
CCCc1nc2oc3c(NCCCN(C)C)ncnc3c2c2c1CCCC2	?	-8%	-160%	-15	-11	i
COc1cccc2sc(N(CCN(C)C)C(=O)/C=C/c3cccs3)nc12	?	/	-112%	?	-18	?
CC1CCN(c2ccc3c(c2)S(=O)(=O)c2cccc(C(=O)NC4CC4)c2C3=O)CC1	4%	17%	-21%	50	52*	i
COc1cccc(CNc2ncnc3c2nnn3C)c1	1%	/	-11%	/	-2	/
CC(C)CCNC(=O)CN1C(=O)CSc2ccc(S(=O)(=O)N3CCC(C)CC3)cc21	0%	/	-15%	/	-14	/
O=C(NC(Nc1ncc(S(=O)(=O)c2ccc([N+](=O)[O-])cc2)s1)(C(F)(F)F)C(F)(F)F)c1ccc(Cl)cc1	?	14µM*	-39%	-17	2	?
O=C(NC(=O)N1CCCc2ccccc21)c1ccccc1	20%	-1%	-2%	3	5	i
SCc1nc2ccccc2[nH]1	2%	/	-11%	/	/	/
CC(=O)c1cccc(NC(=O)Nc2sc3nc4n(c(=O)c3c2C)CCC(C)CC4)c1 (stereo not given)	9%	2%	-3%	/	-16	i
Cc1cccc2sc(N(Cc3cccnc3)C(=O)c3cccs3)nc12	-8%	/	-13%	/	-8	/
COc1ccc(C(=O)CCN2CCN(c3ccccc3OC)CC2)cc1	?	1%	-168%	-83*	-21	i
CC(C#N)(Nc1ccc(Cl)cc1)c1cccnc1 (stereo not given)	-13%	?	-12%	-61*	-18	?
COc1cccc(F)c1C(C[N+](=O)[O-])c1c(N)n(C)c(=O)n(C)c1=O (stereo not given)	4µM*	/	-123%	1	-6	20µM*
N#CCCn1cc(C(=O)Nc2ccccc2Br)c(-c2cc3ccccc3o2)n1	-22%	-14%	-25%	15	2	?
CCOC(=O)N1CCN(C(=O)CN2C(=O)/C(=C\c3cccc(OC)c3)SC2=S)CC1	25%	/	24%	/	/	/
CCc1c(C)sc(NC(=O)c2cccs2)c1C(=O)OC(C)C	1%	-6%	-4%	-54*	3	i
c1ccc(-c2nc(NCc3ccco3)c3ccccc3n2)nc1	-26%	?	-41%	-56*	-16	?
SMILES	TGFb SMAD3 inh	ATXN2 expr inh	HepG2 viability	D3 antag	DRD3 agonist	S2 tox
Cc1c(C(=O)OCc2ccccc2)[nH]c2c1C(=O)CC(c1ccco1)C2 (stereo not given)	2.5µM*	-13%	-44%	-11	-9	?
Cc1nc2c(c(C)nn2-c2ccccc2)c(C)c1CCC(=O)Nc1ccc(F)cc1	-1%	-2%	-3%	/	44*	?
Cc1ccc(O)c2ncccc12	/	16µM*	/	/	-8	?
COc1ccc(C(=O)CSc2nnc(-c3ccco3)n2CC2CCCO2)cc1 (stereo not given)	8%	1%	-21%	-4	-2	i
Cc1nc(N2CCN(Cc3ccccc3)CC2)nc2c1C(=O)CC(c1ccco1)C2 (stereo not given)	-11%	-15%	3%	-53*	-53	i
CCS(=O)(=O)N1CCCC(C(=O)NCCOC)C1 (stereo not given)	2%	13%	3%	/	4	i
CCC(CC)NC(=O)Nc1cccc(C)c1C	-5%	/	2%	17	0	i
COc1ccc([C@@H]2CC(=O)c3c(O)cc(O[C@@H]4O[C@H](CO[C@@H]5O[C@@H](C)[C@H](O)[C@@H](O)[C@@H]5O)[C@@H](O)[C@H](O)[C@@H]4O)cc3O2)cc1O	/	12%	/	/	/	/
CN(C)CCNC(=O)C1CCN(Cc2cc3ccccc3n2Cc2ccccc2)CC1	?	22µM*	11µM*	/	-3	/
CCOC(=O)C1=C(C)NC(=O)NC1c1ccc(N(C)C)cc1 (stereo not given)	0%	-5%	-17%	-6	-3	i
COc1ccc(C(=O)O/N=C(\N)c2ccccn2)cc1	6%	11µM*	-42%	1	4	i
COc1ccc([C@@H]2CC=C(C(=O)O)[C@H](c3ccc(Cl)cc3)N2S(=O)(=O)c2ccccc2C)cc1	-2%	6%	4%	0	-14	i
O=C(CSc1nc(-c2ccccc2)no1)N1CCCCC1	?	3%	-6%	/	-3	i
CCNc1ccc(Br)cc(C(=O)/C=C/c2ccc(Cl)cc2)c1=O	0%	22µM*	-43%	?	-22	/
O=c1c2cc([N+](=O)[O-])ccc2sn1-c1ccccc1	-12%	23%	-7%	-94*	-19	i
COc1cc(NC(=O)CCc2c(C)nn(-c3ccc(N4CCCCC4)nn3)c2C)cc(OC)c1OC	-4%	/	-35%	/	73*	/
Cc1cc2oc(=O)cc(CN3CCOCC3)c2cc1C	1%	0%	-5%	7	-8	i
O=C(N/N=C/c1ccc([N+](=O)[O-])s1)c1cccc(Br)c1	?	-34%	-43%	0	0	?
